The OligoGym collection

What follows are sequences tested against SRCRB4D (assay: pooled miR-30 sensor sort-seq; sequence = guide strand). Conditions: shRNA.
Further: reference of the scale not given here.

Row | Sequence | sensor-assay potency score (higher = more potent)
1 | TTCATCACACAGGACAGCCACA | -1.36
2 | TTAACATCTTCCTTGTTGGGGG | 0.296
3 | TTGTCCAGCAGGATGTGTCCGG | -0.554
4 | TGCTCTACTGGTTAACATCTTC | -0.561
5 | TTCGCAGTGCACGTTGTCCAGC | -0.781
6 | TCGTAGGAGGTGCTCTACTGGT | -1.24
7 | TCTACTGGTTAACATCTTCCTT | -0.575
8 | TAACATCTTCCTTGTTGGGGGC | -0.0485
9 | TTGGCGTCCACCACGTCCCAGT | -1.07
10 | TTTTCCATTCGGCAGTGTCGTA | -1.69
11 | TTGACCAGACGTAGATGCCCGT | -0.902
12 | TACACGTCCCTCGCATCGGTGG | -1.14

What follows are sequences tested against SRC in the same assay as above. Conditions: shRNA.

Row | Sequence | sensor-assay potency score (higher = more potent)
13 | TTTCGTGGTCTCACTTTCTCGC | 0.127
14 | TCTCGCACGAGGAAGGTCCCTC | -0.579
15 | TCATTGTCTTCAATGAGCCGAG | -0.463
16 | TGAAACCACAGCATACAACTGC | 0.358
17 | TGTGTTGTTGACAATCTGGAGC | -0.666
